Experimental data published in PubChem BioAssay AID624136 (Broad Institute, 2012).
Among all 17,000 compounds or so, about 75 (0.4%) were called active.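 How the source made its calls: active means compounds whose four printed spots each glow above background more than chance allows, each with a p-value under 7%; inactive means the rest.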 Shown is part of a subset that was picked to be rich in actives.

Each molecule was assayed on mutant tumor protein p53 (GST-tagged), Homo sapiens (assay: binders of human mutant p53, primary screen, biochemical, small molecule microarray, anti-GST fluorescence (AID 624136)). Conditions: small molecule microarray binding.

outcome, inactive:
COc1ccc(CN(C)C[C@@H]2Oc3ccc(NC(=O)Nc4ccc(OC)cc4)cc3CC(=O)N([C@H](C)CO)C[C@H]2C)cc1
C[C@H](CO)N1C[C@H](C)[C@@H](CN(C)C(=O)Nc2ccc3c(c2)OCO3)Oc2ccc(NC(=O)NC3CCCCC3)cc2CC1=O
C[C@H]1CN([C@@H](C)CO)C(=O)Cc2cc(NS(C)(=O)=O)ccc2O[C@@H]1CN(C)CC1CC1
C[C@H](CO)N1C[C@H](C)[C@@H](CN(C)Cc2ccc(Cl)c(Cl)c2)Oc2c(NC(=O)C3CCCCC3)cccc2C1=O
C[C@H]1CCCCO[C@@H](CN(C)C(=O)C2CCCCC2)[C@@H](C)CN([C@@H](C)CO)C(=O)c2cc(NS(=O)(=O)c3cccs3)ccc2O1
C[C@@H]1CN([C@@H](C)CO)C(=O)Cc2cc(NC(=O)CCN3CCOCC3)ccc2O[C@@H]1CN(C)CC1CC1
C[C@@H]1CC[C@]2(C)[C@H](CC[C@@H](O)[C@]2(C)O)[C@@]1(C)CC(=O)c1ccoc1
Cc1cc(C(=O)Nc2cccc3c2O[C@@H](CN(C)Cc2ccc(C(=O)O)cc2)[C@H](C)CN([C@@H](C)CO)C3=O)n(C)n1
Cc1noc(C)c1NC(=O)N(C)C[C@H]1Oc2ccc(N(C)C)cc2CC(=O)N([C@H](C)CO)C[C@H]1C
COc1ccc(S(=O)(=O)N(C)C[C@H]2OCCCC[C@@H](C)Oc3ccc(NC(=O)CCC(F)(F)F)cc3C(=O)N([C@@H](C)CO)C[C@H]2C)cc1
CCC(=O)Nc1cccc(NC(=O)COc2ccc(Br)cc2)c1
C[C@H]1CN([C@@H](C)CO)C(=O)Cc2cc(NC(=O)Nc3ccc4c(c3)OCO4)ccc2O[C@H]1CN(C)CC1CC1
Cc1ccc(-c2cc(C(F)(F)F)n3nc(C(=O)NCCN4CCOCC4)c(Cl)c3n2)cc1
C[C@H](CO)N1C[C@H](C)[C@@H](CN(C)CC2CC2)Oc2ccc(NS(=O)(=O)c3cn(C)cn3)cc2CC1=O
Cc1noc(C)c1NC(=O)N(C)C[C@H]1OCc2cn(nn2)CCCC(=O)N([C@@H](C)CO)C[C@H]1C
C[C@H](CO)N1C[C@H](C)[C@@H](CN(C)C(=O)NC2CCCCC2)Oc2ccc(NC(=O)c3ccncc3)cc2CC1=O
C[C@@H]1CN([C@H](C)CO)C(=O)CCCn2cc(nn2)CO[C@@H]1CN(C)C(=O)c1ccc2ccn(C)c2c1
C[C@@H]1CN([C@H](C)CO)C(=O)c2cccc(NS(=O)(=O)c3ccc(Cl)cc3)c2O[C@@H]1CN(C)CC1CC1
Cc1cc(C)cc(N2C(=O)CSC2c2cccc([N+](=O)[O-])c2)c1 (stereo not drawn)
O=C(C1=C[C@H](C2CC2)C[C@H](OCc2ccc(CO)cc2)O1)N1CCN(Cc2ccccc2)CC1
CC(=O)N[C@@H](C(=O)O[C@H]1CCC(C)(C)[C@@H]2CCC3=C(COC3=O)[C@@]12C)C(C)C
C[C@@H]1CCCCO[C@H](CN(C)Cc2ccccc2)[C@@H](C)CN([C@H](C)CO)C(=O)c2cc(NS(=O)(=O)c3ccc(Cl)cc3)ccc2O1
COC(=O)c1c(C)n(CCNc2ccc([N+](=O)[O-])cc2)c2ccc(O)cc12
C[C@H]1CN([C@@H](C)CO)C(=O)c2cc(NC(=O)Nc3ccc4c(c3)OCO4)ccc2O[C@@H]1CN(C)CC1CCCCC1
Cc1noc(C)c1S(=O)(=O)Nc1ccc2c(c1)CC(=O)N([C@@H](C)CO)C[C@@H](C)[C@H](CN(C)C)O2
C[C@@H]1CN([C@@H](C)CO)C(=O)Cc2cc(NS(C)(=O)=O)ccc2O[C@H]1CN(C)C(=O)Nc1ccccc1
CC(Sc1nnc(N)s1)C(=O)Nc1cccc(Cl)c1 (stereo not drawn)
CC(C)NC(=O)Nc1ccc2c(c1)C(=O)N([C@@H](C)CO)C[C@H](C)[C@@H](CN(C)C(=O)Nc1ccc(F)cc1)OCCCC[C@H](C)O2
CC(C)NC(=O)N(C)C[C@@H]1Oc2ccc(NC(=O)C3CC3)cc2C(=O)N([C@@H](C)CO)C[C@H]1C
C[C@H]1CN([C@@H](C)CO)C(=O)c2cccc(NC(=O)Nc3ccccc3)c2O[C@@H]1CN(C)S(C)(=O)=O
COc1ccc(CN(C)C[C@H]2Oc3c(NC(=O)c4ccncc4)cccc3C(=O)N([C@H](C)CO)C[C@@H]2C)cc1
C[C@H]1CN([C@@H](C)CO)C(=O)Cc2cc(NC(=O)Nc3cccc4ccccc34)ccc2O[C@H]1CN(C)CC1CC1
C[C@@H]1CCCCO[C@H](CN(C)S(=O)(=O)c2ccccc2)[C@H](C)CN([C@@H](C)CO)C(=O)c2cc(N(C)C)ccc2O1
C[C@@H]1CN([C@@H](C)CO)C(=O)Cc2cc(NC(=O)Nc3ccc(F)cc3)ccc2O[C@@H]1CN(C)C(=O)NC1CCCCC1
O=c1cc(CSc2nnnn2-c2ccccc2)[nH]c(=S)[nH]1
Cc1noc(C)c1NC(=O)N(C)C[C@@H]1Oc2ccc(NC(=O)Nc3ccc(F)cc3)cc2C(=O)N([C@H](C)CO)C[C@@H]1C
COc1ccc(-c2cc(C(=O)N3CCCC3C(=O)O)c(C)o2)cc1OC (stereo not drawn)
CCN1CCN(S(=O)(=O)c2cc(OCC(N)=O)c(C)cc2Cl)CC1
CC(=O)Nc1ccc(NC(=O)CN(c2ccccc2Br)S(C)(=O)=O)cc1
C[C@@H]1CN([C@@H](C)CO)C(=O)c2cccc(NS(=O)(=O)c3cn(C)cn3)c2O[C@H]1CN(C)Cc1ccc(Cl)c(Cl)c1
C[C@@H]1CN([C@H](C)CO)C(=O)Cc2cc(NC(=O)C3CC3)ccc2O[C@H]1CN(C)Cc1ccc2c(c1)OCO2
COc1ccc2nc(SCC(=O)Nc3ccc(I)cc3)[nH]c2c1
CC(=O)O[C@H]1C[C@@H](OC(C)=O)C(C)(C)C2C[C@@H](O)[C@]3(C)C(CC[C@@]4(C)[C@H](c5ccoc5)OC(=O)C5OC543)[C@]21C (stereo partly drawn)
